The campaign covered roughly 5,500 compounds. About 2,000 (36%) were called active. Inconclusive results (about 18%) are left out. No stated cut-off is given here; in the data, active means normalized growth mostly below about 0.91 (no sharp cut-off); inconclusive means no clear call, values can overlap the other calls; inactive means mostly above about 0.92. The list shows a part of the results.
Assay: chemical genetic growth profiling, strain panel (AID 1159580);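 further: tested at 20 µM; growth read once vehicle control cultures reached saturation at 30 °C; 1 = growth at the plate median or of vehicle wells; lower values mean less growth of the strain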
Details: growth OD

Measured: normalized growth

CCCc1nc(C(C)(C)O)c(C(=O)OCc2oc(=O)oc2C)n1Cc1ccc(-c2ccccc2-c2nn[nH]n2)cc1
inactive: S. cerevisiae deletion strains, locus YKL009W, strain mrt4, hits give low values 0.957 | S. cerevisiae deletion strains, locus YKL068W, hits give low values 0.988 | S. cerevisiae deletion strains, locus YKL085W, strain MDH1 (second series), hits give low values 0.98 | S. cerevisiae deletion strains, locus YKL085W, strain MDH1, hits give low values 0.98 | S. cerevisiae deletion strains, locus YKL160W, strain elf1, hits give low values 0.994 | S. cerevisiae deletion strains, locus YKL190W, strain CNB1, hits give low values 1.01 | S. cerevisiae deletion strains, locus YKR001C, strain vps1, hits give low values 0.985 | S. cerevisiae deletion strains, locus YKR026C, strain gcn3, hits give low values 0.976 | S. cerevisiae deletion strains, locus YKR091W, strain srl3, hits give low values 0.981 | S. cerevisiae deletion strains, locus YLL001W, strain dnm1, hits give low values 0.972 | S. cerevisiae deletion strains, locus YLL026W, hits give low values 0.958 | S. cerevisiae deletion strains, locus YLL041C, strain sdh2, hits give low values 0.972 | S. cerevisiae deletion strains, locus YLR027C, strain aat2, hits give low values 0.984 | S. cerevisiae deletion strains, locus YLR039C, strain RIC1, hits give low values 0.981 | S. cerevisiae deletion strains, locus YLR058C, strain SHM2, hits give low values 0.988 | S. cerevisiae deletion strains, locus YLR102C, strain apc9, hits give low values 0.989 | S. cerevisiae deletion strains, locus YLR113W, strain HOG1, hits give low values 0.987 | S. cerevisiae deletion strains, locus YLR221C, strain rsa3, hits give low values 1.02 | S. cerevisiae deletion strains, locus YLR258W, strain gsy2, hits give low values 0.977 | S. cerevisiae deletion strains, locus YLR262C, strain YPT6 (second series), hits give low values 0.962 | S. cerevisiae deletion strains, locus YLR262C, strain YPT6, hits give low values 0.987 | S. cerevisiae deletion strains, locus YLR268W, strain sec22, hits give low values 0.971 | S. cerevisiae deletion strains, locus YLR320W, strain mms22, hits give low values 1.01 | S. cerevisiae deletion strains, locus YLR330W, strain CHS5, hits give low values 0.995 | S. cerevisiae deletion strains, locus YLR342W, strain FKS1 (second series), hits give low values 0.977 | S. cerevisiae deletion strains, locus YLR342W, strain FKS1, hits give low values 0.978 | S. cerevisiae deletion strains, locus YLR357W, strain rsc2, hits give low values 0.985 | S. cerevisiae deletion strains, locus YLR370C, strain arc18, hits give low values 0.947 | S. cerevisiae deletion strains, locus YLR371W, strain rom2, hits give low values 0.985 | S. cerevisiae deletion strains, locus YLR384C, strain iki3, hits give low values 0.977 | S. cerevisiae deletion strains, locus YLR418C, strain cdc73, hits give low values 0.952 | S. cerevisiae deletion strains, locus YML016C, strain PPZ1, hits give low values 0.993 | S. cerevisiae deletion strains, locus YML032C, strain rad52, hits give low values 0.993 | S. cerevisiae deletion strains, locus YML120C, strain ndi1, hits give low values 0.97 | S. cerevisiae deletion strains, locus YML124C, strain tub3, hits give low values 0.984 | S. cerevisiae deletion strains, locus YMR058W, strain fet3, hits give low values 0.965 | S. cerevisiae deletion strains, locus YMR078C, strain ctf18, hits give low values 0.99 | S. cerevisiae deletion strains, locus YMR125W, strain sto1, hits give low values 0.932 | S. cerevisiae deletion strains, locus YMR129W, hits give low values 0.97 | S. cerevisiae deletion strains, locus YMR205C, strain PFK2, hits give low values 0.976 | S. cerevisiae deletion strains, locus YMR223W, strain ubp8, hits give low values 0.995 | S. cerevisiae deletion strains, locus YMR231W, strain pep5, hits give low values 0.967 | S. cerevisiae deletion strains, locus YMR263W, strain SAP30, hits give low values 1.02 | S. cerevisiae deletion strains, locus YMR307W, strain GAS1, hits give low values 0.894 | S. cerevisiae deletion strains, locus YNL067W, strain RPL9B, hits give low values 1.03 | S. cerevisiae deletion strains, locus YNL071W, strain lat1, hits give low values 0.977 | S. cerevisiae deletion strains, locus YNL128W, strain TEP1, hits give low values 1.02 | S. cerevisiae deletion strains, locus YNL153C, strain GIM3, hits give low values 0.996 | S. cerevisiae deletion strains, locus YNL183C, strain NPR1, hits give low values 0.963 | S. cerevisiae deletion strains, locus YNL209W, strain ssb2, hits give low values 0.971 | S. cerevisiae deletion strains, locus YNL233W, strain BNI4, hits give low values 0.992 | S. cerevisiae deletion strains, locus YNL248C, strain rpa49, hits give low values 0.969 | S. cerevisiae deletion strains, locus YNL250W, strain rad50, hits give low values 0.992 | S. cerevisiae deletion strains, locus YNL271C, strain bni1, hits give low values 0.992 | S. cerevisiae deletion strains, locus YNL298W, strain CLA4, hits give low values 0.975 | S. cerevisiae deletion strains, locus YNL307C, strain MCK1, hits give low values 0.992 | S. cerevisiae deletion strains, locus YNL322C, strain KRE1 (second series), hits give low values 0.972 | S. cerevisiae deletion strains, locus YNL322C, strain KRE1, hits give low values 0.997 | S. cerevisiae deletion strains, locus YNR049C, strain mso1, hits give low values 0.968 | S. cerevisiae deletion strains, locus YNR052C, strain pop2, hits give low values 0.99 | S. cerevisiae deletion strains, locus YOL006C, strain TOP1, hits give low values 0.998 | S. cerevisiae deletion strains, locus YOL012C, strain htz1 1.03 | S. cerevisiae deletion strains, locus YOL147C, strain pex11, hits give low values 0.998 | S. cerevisiae deletion strains, locus YOR001W, strain rrp6, hits give low values 0.943 | S. cerevisiae deletion strains, locus YOR061W, strain CKA2, hits give low values 0.989 | S. cerevisiae deletion strains, locus YOR069W, strain VPS5, hits give low values 0.994 | S. cerevisiae deletion strains, locus YOR070C, strain gyp1, hits give low values 0.992 | S. cerevisiae deletion strains, locus YOR080W, strain dia2, hits give low values 0.964 | S. cerevisiae deletion strains, locus YOR083W, strain WHI5, hits give low values 0.993 | S. cerevisiae deletion strains, locus YOR106W, strain vam3, hits give low values 0.969 | S. cerevisiae deletion strains, locus YOR136W, strain idh2, hits give low values 0.986 | S. cerevisiae deletion strains, locus YOR144C, strain elg1, hits give low values 0.985 | S. cerevisiae deletion strains, locus YOR184W, strain ser1, hits give low values 0.995 | S. cerevisiae deletion strains, locus YOR231W, strain MKK1, hits give low values 0.958 | S. cerevisiae deletion strains, locus YOR265W, strain rbl2, hits give low values 0.979 | S. cerevisiae deletion strains, locus YOR270C, strain vph1, hits give low values 1.01 | S. cerevisiae deletion strains, locus YOR290C, strain snf2, hits give low values 0.983 | S. cerevisiae deletion strains, locus YOR316C, strain cot1, hits give low values 0.989 | S. cerevisiae deletion strains, locus YPL051W, strain arl3, hits give low values 0.988 | S. cerevisiae deletion strains, locus YPL055C, strain LGE1, hits give low values 0.993 | S. cerevisiae deletion strains, locus YPL078C, strain atp4, hits give low values 0.961 | S. cerevisiae deletion strains, locus YPL106C, strain sse1, hits give low values 0.894 | S. cerevisiae deletion strains, locus YPL240C, strain hsp82, hits give low values 0.974 | S. cerevisiae deletion strains, locus YPL241C, strain CIN2, hits give low values 0.999 | S. cerevisiae deletion strains, locus YPL256C, strain CLN2, hits give low values 0.95 | S. cerevisiae deletion strains, locus YPR119W, strain clb2, hits give low values 0.992 | S. cerevisiae deletion strains, locus YPR141C, strain kar3, hits give low values 0.99 | S. cerevisiae deletion strains, locus YPR163C, strain tif3, hits give low values 0.981 | S. cerevisiae deletion strains, locus YPR167C, strain met16, hits give low values 0.982 | S. cerevisiae deletion strains, strain wtn01, hits give low values 0.981 | S. cerevisiae strains, strain wild type, hits give low values 1.02

Reference: PubChem BioAssay AID1159580 (chemical genetic matrix, 2015)
